# Sampled rows, rich in hits. Any-hit rate of the full collection: about 10%.
# HP1b chromo inh: HTS for Inhibitors of HP1-beta Chromodomain Interactions with Methylated Histone Tails. hit rate 0.56% among 390,000. Chromobox protein homolog 1 (Homo sapiens), P83916. AlphaScreen HP1-beta / biotin-H3K9me3 peptide binding. Potency, µM (doses to about 114 µM), hits mostly inhibitors; note: nearly all actives have a fitted effect of over 70% in size
#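 AlphaScreen: HP1-beta (50 nM) preformed 30 min with biotin-H3(1-18)K9me3 peptide (50 nM) in PBS pH 7.4, 0.01% Tween-20. Compound added for 30 min at RT, then streptavidin donor/nickel chelate acceptor beads (10 ug/mL) for 30 min.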
# JMJD2A Tudor: qHTS Assay for Inhibitors of JMJD2A-Tudor Domain | Lysine-specific demethylase 4A (Homo sapiens), O75164 | AID 504339, 2011 | hit rate 4.4% among 390,000 | AlphaScreen JMJD2A-Tudor / H3K4me3 peptide binding | Potency, µM (doses to about 114 µM), actives largely listed as inhibitors; note: nearly all actives have a fitted effect of over 50% in size
# G9a block: qHTS Assay for Inhibitors of Histone Lysine Methyltransferase G9a. Potency, µM (top dose mostly 102 µM), most hits filed as inhibitors. G9a H3K9 monomethylation, AlphaScreen, 2 h. hit rate 8.8% among 350,000. Histone-lysine N-methyltransferase EHMT2 (Homo sapiens), Q96KQ7; note: nearly all actives have a fitted effect of over 75% in size
#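 Enzyme 20 nM + cpd, 15 min RT; add b-H3K9 pep 500 nM / SAM 20 uM; 2 h RT; anti-H3K9me1 Ab 0.5 ug/mL + SA donor / anti-rabbit acceptor beads 20 ug/mL each, 10 min; AlphaScreen read.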
# BAZ2B block: qHTS Assay for Inhibitors of BAZ2B. Bromodomain adjacent to zinc finger domain protein 2B (Homo sapiens), Q9UIF8. AlphaScreen BAZ2B-H3K14Ac peptide displacement. Potency, µM (top dose mostly 114 µM), actives largely listed as inhibitors. hit rate 4.4% among 360,000. AID 504333, 2011; note: nearly all actives have a fitted effect of over 60% in size
#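 AlphaScreen displacement: compounds (up to 110uM) incubated 30 min at room temperature with a preformed 50 nM BAZ2B/50 nM biotinylated H3K14Ac peptide complex in PBS pH 7.4 with Tween-20. Donor and acceptor beads at 10 ug/mL final added, 20 min light-protected before reading.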
# Six1-Eya2 inh: qHTS Assay for Inhibitors of the Six1/Eya2 Interaction; activity change, % (concentration not given with the values); AlphaScreen GST-Six1/His-Eya2 binding, biochemical; hits give low values; hit rate 0.56% among 360,000; Homeobox protein SIX1 (Homo sapiens) + Protein phosphatase EYA2 (Homo sapiens), …; in the data active = activity change below about -65%; inconclusive = mostly about -30% to -63%
#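 Homogeneous AlphaScreen proximity assay pairing GST-Six1 with His-tagged Eya2 (added as 5X mix: 250 nM and 500 nM) in 50 mM Tris pH 8.0, 300 mM NaCl, 1 mM TCEP. Glutathione donor and nickel acceptor beads; 1 h, 37 °C, dark.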
# CtBP-E1A blk: qHTS Assay for Inhibitors of the CtBP/E1A Interaction; activity change, % (concentration not given with the values); AID 651724, 2012; CtBP / adenovirus E1A interaction (AlphaScreen); AlphaScreen GST-E1A/His-CtBP binding, 1536-well; hits give low values; hit rate 0.49% among 340,000; in the data active = activity change below about -65%; inconclusive = mostly about -30% to -63%
#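 Protein mix (5X: 125 nM each GST-E1A, His-CtBP) was incubated with pinned compound 2 h at 37 deg C in dark, in 50 mM Tris pH 8.0 buffer with 300 mM NaCl. Glutathione donor and nickel acceptor beads followed; AlphaScreen signal read after 1 h.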
# A number is an active result; – = inactive; ? = inconclusive; · = not tested or not shown; [ ] = remark or other dose. Unless noted, calls come from the whole dose curve; as a rule, active = well fitted inhibition curve with a large enough effect; inconclusive = small, poorly fitted or top-dose-only effect; inactive = no such curve, though single readings can be large or run the other way.
SMILES,HP1b chromo inh,JMJD2A Tudor,G9a block,BAZ2B block,Six1-Eya2 inh,CtBP-E1A blk
COc1cc(C2C3=C(CC(C)(C)CC3=O)OC(N)=C2[N+](=O)[O-])ccc1O (stereo not drawn),–,–,50µM,–,–,–
COc1ccc(-c2cc(C(F)F)n3ncc(C(=O)N4CCc5ccccc54)c3n2)cc1,?,20µM,·,?,–,·
Cc1ccc(S(=O)(=O)n2nnc3ccccc32)c(C)c1C,–,–,50µM,?,–,–
Cc1ccc(-n2c(Cc3cccs3)nnc2SCC(=O)Nc2ccc(S(N)(=O)=O)cc2)cc1,–,–,44.7µM,–,–,–
CCN(CC)CCN(C(=O)c1ccc2c(c1)OCCO2)c1nc2cc(C)cc(C)c2s1,–,?,·,?,–,–
O=C(CCN1Cc2ccccc2C1)c1ccc2c(c1)OCCO2,–,?,8.9µM,–,–,–
CC(=O)Oc1cccc(-c2nc3ccccc3c(=O)o2)c1,–,–,–,–,–,–
CN(C)c1ccc(N=Nc2ccc(S(=O)(=O)O)cc2)c2ccccc12,?,35.5µM,11.2µM,10µM,?,·
Cc1ccccc1Nc1nc(N)c(C(=O)c2ccccc2Cl)s1,–,56µM,–,32µM,·,·
Cc1cc(C)nc(SCC(=O)NN)n1,–,–,22µM,50µM,–,–
CCSc1nnc(NC(=O)CSc2nccn2-c2cc(C)cc(C)c2)s1,–,–,?,?,–,–
Nc1ccc([N+](=O)[O-])cc1C(=O)NNC(=O)c1ccco1,–,–,–,–,–,–
Cc1ccc2nc(N/N=C\c3ccc([N+](=O)[O-])o3)nc(-c3ccccc3)c2c1,–,–,–,–,–,–
O=C(CSc1nnnn1Cc1ccccc1)NC1CCCCC1,–,–,50µM,–,–,–
COc1cc(OC)c(NC(=O)C2=C(C)C(=O)OC23CCCCCC3)cc1Cl,–,–,–,–,·,·
Cc1nccc2oc(=O)c(NC(=O)c3ccc(Cl)cc3)cc12,–,–,–,–,–,–
COc1ccc(CNC(=O)c2cc3cc(C)ccc3n2C)cc1,–,–,–,–,·,·
O=C(Nc1ccc2nc3ccccc3nc2c1)c1ccc(Br)cc1,–,–,8.91µM,–,–,–
Cc1ccccc1-c1nnn(C/C(N)=N/O)n1,–,–,–,–,–,–
Fc1ccc(-c2n[nH]c(=S)n2-c2ccc3c(c2)OCCO3)cc1,?,2.82µM,·,–,–,·
COC(=O)c1cc(OC)c(OC)cc1NC(=O)CN1C(=O)c2ccccc2C1=O,–,?,–,?,–,–
CCOC(=O)C1=C(C)N=C2SCCC(=O)N2C1c1ccc(OCc2ccccc2)cc1 (stereo not drawn),–,–,–,–,·,·
Cc1cccc(-c2n[nH]c(=S)n2Cc2ccccc2)c1,–,40µM,0.71µM,–,–,–
O=C1CC(c2nc3ccccc3n2CCC2CCCCC2)CN1c1ccccc1Cl (stereo not drawn),–,–,–,?,·,·
O=C(Nc1ccccc1O)c1ccc([N+](=O)[O-])cc1,–,–,–,–,–,·
SMILES,HP1b chromo inh,JMJD2A Tudor,G9a block,BAZ2B block,Six1-Eya2 inh,CtBP-E1A blk
Cc1ccc(C2C(C#N)=C3N=C(N)c4ccccc4N3C3=C2C(=O)CCC3)cc1 (stereo not drawn),–,?,?,50.1µM,–,–
CN(C)c1ccc(N=Nc2ccc(S(N)(=O)=O)cc2)cc1,–,–,?,?,–,–
CCC(CC)CN1CCN=C1N(C)C,–,–,–,–,–,–
CCN(CC)C(=O)C1CCCN(Cc2ccc(OC)c(C)c2)C1 (stereo not drawn),?,0.89µM,–[12.7 µM],?,–,–
COc1ccc(OC)c([N+](=O)[O-])c1C(N)=O,?,50.1µM,31.6µM,50.1µM,–,–
Cc1c(OCc2nn[nH]n2)ccc2c(-c3ccccc3)cc(=O)oc12,–,–,50µM,–,–,–
Oc1ccccc1/C=N/Nc1nccnc1Cl,–,?,–[12.7 µM],35µM,-92,-94
CCn1c(CNC(=O)Cc2ccc(OC)cc2)nnc1SCC(=O)c1ccc(Br)cc1,–,–,–,–,–,–
O=C(O)c1ccccc1O,–,–,–,–,–,–
CCOC(=O)C1=C(C)N=c2s/c(=C\c3ccc(O)c([N+](=O)[O-])c3)c(=O)n2C1c1ccccc1OC (stereo not drawn),?,10µM,14µM,8.9µM,–,–
Cc1cccc(NNC(N)=S)c1C,–,–,20µM,–,–,–
CC1(C)CC(=O)C(C2C3=C(CC(C)(C)CC3=O)Oc3ccccc32)=C(O)C1 (stereo not drawn),–,–,71µM,–,–,–
CCc1cc(C(=O)NN2C(=O)NC3(CCCCC3)C2=O)sc1C,–,–,–,–,–,–
Cc1cc(Oc2ccc(=O)n(C)n2)nc(SCCOc2ccccc2)n1,–,–,–,–,–,–
S=c1[nH]nc2ccc3ccccc3n12,·,·,·,·,–,–
C[C@@H]1C(=O)O[C@H](C)[C@H]1C[C@@H](O)[C@](C)(O)C1CC[C@@]2(O)C3=CC(=O)[C@@H]4C[C@@H](O)[C@@H](O)C[C@]4(C)C3CC[C@]12C (stereo partly drawn),–,–,·,·,–,–
CCOc1cc(/C=C2/SC(=S)N(Cc3ccccc3)C2=O)ccc1O,?,50µM,45µM,22µM,–,·
CNC(=O)c1c[nH]c2ccc(S(=O)(=O)Nc3cccc(SC)c3)cc2c1=O,–,–,?,–,–,–
CCCCn1c(N)c(N(CC(C)C)C(=O)C2CCN(C(=O)c3ccc(Cl)cc3)CC2)c(=O)[nH]c1=O,–,–,?,–,–,–
CCOC(=O)c1ccc(N(CC(=O)NCC2CCCO2)C(=O)CCC(=O)Nc2cc(C)on2)cc1 (stereo not drawn),–,–,–,–,–,–
